We go through one sequence from paper PMC7862700, “An all-to-all approach to the identification of sequence-specific readers for epigenetic DNA modifications on cytosine”.

Experiment in all cases: DAPPL (digital affinity profiling via proximity ligation, sequencing); 10 mM Tris-HCl pH 7.5, 50 mM NaCl, 1 mM DTT, 4% glycerol, room temperature, 30 min; GST-TFs on glutathione beads, 16-mer random dsDNA library, 0.1% formaldehyde crosslink after washing; high values mean tight binding
What all share (conditions): protein: recombinant; tags: N-terminal GST; dsDNA, one strand shown

In one test the target is T1, ELK1 (Homo sapiens, UniProt P19419 1-428).
T1 sequence: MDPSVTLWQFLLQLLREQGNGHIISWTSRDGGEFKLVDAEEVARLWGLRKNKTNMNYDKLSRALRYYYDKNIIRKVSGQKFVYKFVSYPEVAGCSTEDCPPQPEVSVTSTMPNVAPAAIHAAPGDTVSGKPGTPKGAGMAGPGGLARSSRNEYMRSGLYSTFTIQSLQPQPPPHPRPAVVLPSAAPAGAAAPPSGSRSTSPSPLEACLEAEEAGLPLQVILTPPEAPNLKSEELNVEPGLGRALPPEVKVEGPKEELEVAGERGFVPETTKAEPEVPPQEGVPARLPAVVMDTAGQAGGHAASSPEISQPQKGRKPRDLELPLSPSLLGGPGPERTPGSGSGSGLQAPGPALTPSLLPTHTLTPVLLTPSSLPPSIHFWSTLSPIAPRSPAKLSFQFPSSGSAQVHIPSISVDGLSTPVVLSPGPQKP
In outline:
(§1)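 GST fusions of human transcription factors were expressed in yeast and captured with glutathione beads. Once given DNA barcodes and pooled alongside a tag-only sample, they were incubated for 30 min at room temperature with 200 nmole of a random double-stranded 16-mer DNA library in Tris/NaCl/DTT/glycerol buffer, then washed, crosslinked (0.1% formaldehyde), proximity-ligated, PCR-amplified and sequenced on an Illumina NextSeq500. The binding signal of each hexamer is its read frequency for a factor divided by its frequency for the tag-only sample.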

The next test concerns the target T2, GABPA (Homo sapiens, UniProt Q06546 1-454).
T2 sequence: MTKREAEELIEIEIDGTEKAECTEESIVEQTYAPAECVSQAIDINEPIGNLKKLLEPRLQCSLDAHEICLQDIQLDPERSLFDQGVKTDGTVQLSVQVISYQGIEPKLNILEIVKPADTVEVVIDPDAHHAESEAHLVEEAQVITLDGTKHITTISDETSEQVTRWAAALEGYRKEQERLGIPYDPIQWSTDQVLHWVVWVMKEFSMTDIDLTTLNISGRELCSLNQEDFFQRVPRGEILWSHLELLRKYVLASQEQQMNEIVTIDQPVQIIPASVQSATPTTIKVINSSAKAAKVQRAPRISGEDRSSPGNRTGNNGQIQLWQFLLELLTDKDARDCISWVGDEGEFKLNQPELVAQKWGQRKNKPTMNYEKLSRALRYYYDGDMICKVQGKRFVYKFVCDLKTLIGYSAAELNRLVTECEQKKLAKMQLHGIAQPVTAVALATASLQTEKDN
The procedure, abridged: as §1

For a further test, the target named is ELF1 (Homo sapiens, UniProt P32519 1-619). In outline:
as §1

The target in the next test is T3, EHF (Homo sapiens, UniProt Q9NZC4 1-300).
T3 sequence: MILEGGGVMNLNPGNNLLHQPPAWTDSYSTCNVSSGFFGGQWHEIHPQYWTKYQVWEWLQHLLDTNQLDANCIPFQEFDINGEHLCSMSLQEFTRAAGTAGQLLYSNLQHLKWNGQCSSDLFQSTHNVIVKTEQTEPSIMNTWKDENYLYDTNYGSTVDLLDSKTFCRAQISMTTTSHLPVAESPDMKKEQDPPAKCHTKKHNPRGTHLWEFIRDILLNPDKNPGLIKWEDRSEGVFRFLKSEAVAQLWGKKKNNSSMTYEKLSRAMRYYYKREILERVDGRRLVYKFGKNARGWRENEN
In outline:
as §1

Another test has as its target SPIB (Homo sapiens, UniProt Q01892 1-262). In outline: as §1
The next test has as its target T4, FEV (Homo sapiens, UniProt Q99581 1-238).
T4 sequence: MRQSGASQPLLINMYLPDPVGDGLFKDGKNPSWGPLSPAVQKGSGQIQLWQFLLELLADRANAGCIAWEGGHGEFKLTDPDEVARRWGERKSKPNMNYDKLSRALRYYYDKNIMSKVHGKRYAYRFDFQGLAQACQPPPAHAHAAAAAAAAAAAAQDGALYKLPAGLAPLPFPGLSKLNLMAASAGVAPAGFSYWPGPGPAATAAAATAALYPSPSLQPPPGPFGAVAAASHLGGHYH
In outline: as §1

Another test deals with ETV5 (Homo sapiens, UniProt P41161 1-510). In outline: as §1
For a further test, the target named is ELF4 (Homo sapiens, UniProt Q99607 1-663). The procedure, abridged:
as §1

The target in the next test is T5, ETV2 (Homo sapiens, UniProt O00321 1-342).
T5 sequence: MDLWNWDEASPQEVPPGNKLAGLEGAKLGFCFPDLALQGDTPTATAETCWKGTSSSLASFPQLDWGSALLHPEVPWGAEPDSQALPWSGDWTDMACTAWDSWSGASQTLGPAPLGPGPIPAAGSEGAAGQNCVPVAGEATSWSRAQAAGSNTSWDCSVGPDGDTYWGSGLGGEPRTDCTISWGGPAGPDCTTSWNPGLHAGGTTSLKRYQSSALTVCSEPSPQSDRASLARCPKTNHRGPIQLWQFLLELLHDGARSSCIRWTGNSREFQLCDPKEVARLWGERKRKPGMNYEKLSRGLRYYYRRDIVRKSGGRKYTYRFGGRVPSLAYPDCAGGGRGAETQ
The procedure, abridged:
as §1

A further test deals with T6, ELF3 (Homo sapiens, UniProt P78545 1-371).
T6 sequence: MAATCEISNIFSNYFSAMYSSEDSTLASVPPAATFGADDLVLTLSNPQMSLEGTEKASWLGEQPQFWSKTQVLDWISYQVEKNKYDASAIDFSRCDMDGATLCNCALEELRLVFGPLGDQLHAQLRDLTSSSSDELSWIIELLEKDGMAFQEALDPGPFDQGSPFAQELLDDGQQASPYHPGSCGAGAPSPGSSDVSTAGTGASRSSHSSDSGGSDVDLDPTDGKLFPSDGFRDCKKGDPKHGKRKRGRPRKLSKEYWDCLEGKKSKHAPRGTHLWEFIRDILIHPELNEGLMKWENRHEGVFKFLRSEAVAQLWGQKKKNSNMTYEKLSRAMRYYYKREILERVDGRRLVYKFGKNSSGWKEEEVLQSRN
The procedure, abridged: as §1

The target of the next test is ETV1 (Homo sapiens, UniProt P50549 1-477). The procedure, abridged: as §1
In another test the target is T7, ERF (Homo sapiens, UniProt P50548 1-548).
T7 sequence: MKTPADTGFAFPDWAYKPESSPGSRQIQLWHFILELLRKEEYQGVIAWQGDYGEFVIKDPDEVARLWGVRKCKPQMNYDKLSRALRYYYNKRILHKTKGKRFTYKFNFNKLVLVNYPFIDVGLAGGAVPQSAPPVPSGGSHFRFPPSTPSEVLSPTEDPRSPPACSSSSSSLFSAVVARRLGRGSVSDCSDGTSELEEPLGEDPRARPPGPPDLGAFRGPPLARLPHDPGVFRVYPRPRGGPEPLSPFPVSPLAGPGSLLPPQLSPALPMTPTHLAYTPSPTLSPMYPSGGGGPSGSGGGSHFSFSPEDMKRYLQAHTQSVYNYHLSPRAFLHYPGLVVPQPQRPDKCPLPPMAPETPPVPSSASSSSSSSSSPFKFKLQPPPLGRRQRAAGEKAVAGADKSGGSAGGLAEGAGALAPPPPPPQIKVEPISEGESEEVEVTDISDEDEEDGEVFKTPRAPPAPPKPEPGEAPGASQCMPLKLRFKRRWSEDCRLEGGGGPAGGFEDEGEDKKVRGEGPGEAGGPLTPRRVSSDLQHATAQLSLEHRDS
In outline:
as §1

Another test has as its target T8, ETS2 (Homo sapiens, UniProt P15036 1-469).
T8 sequence: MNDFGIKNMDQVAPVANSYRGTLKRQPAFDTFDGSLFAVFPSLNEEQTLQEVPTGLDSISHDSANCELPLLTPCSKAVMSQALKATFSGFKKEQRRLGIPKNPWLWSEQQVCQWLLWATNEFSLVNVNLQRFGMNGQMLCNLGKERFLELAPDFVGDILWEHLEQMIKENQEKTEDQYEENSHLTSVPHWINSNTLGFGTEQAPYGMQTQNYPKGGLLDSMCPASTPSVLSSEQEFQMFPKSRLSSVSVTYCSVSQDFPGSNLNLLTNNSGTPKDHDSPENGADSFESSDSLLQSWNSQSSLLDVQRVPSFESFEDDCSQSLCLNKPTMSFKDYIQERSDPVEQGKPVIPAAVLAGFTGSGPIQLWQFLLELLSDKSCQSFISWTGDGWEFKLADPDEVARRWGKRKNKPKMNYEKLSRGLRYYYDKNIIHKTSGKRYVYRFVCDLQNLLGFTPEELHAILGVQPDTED
In outline: as §1

In the next test the target is T9, ETV3 (Homo sapiens, UniProt P41162-2 1-143).
T9 sequence: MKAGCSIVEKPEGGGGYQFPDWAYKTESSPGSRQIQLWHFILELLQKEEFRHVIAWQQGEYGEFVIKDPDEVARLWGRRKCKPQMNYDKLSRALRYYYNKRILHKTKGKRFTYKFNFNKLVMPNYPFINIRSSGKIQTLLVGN
The procedure, abridged: as §1

ETV1, sequence (P50549 whole entry): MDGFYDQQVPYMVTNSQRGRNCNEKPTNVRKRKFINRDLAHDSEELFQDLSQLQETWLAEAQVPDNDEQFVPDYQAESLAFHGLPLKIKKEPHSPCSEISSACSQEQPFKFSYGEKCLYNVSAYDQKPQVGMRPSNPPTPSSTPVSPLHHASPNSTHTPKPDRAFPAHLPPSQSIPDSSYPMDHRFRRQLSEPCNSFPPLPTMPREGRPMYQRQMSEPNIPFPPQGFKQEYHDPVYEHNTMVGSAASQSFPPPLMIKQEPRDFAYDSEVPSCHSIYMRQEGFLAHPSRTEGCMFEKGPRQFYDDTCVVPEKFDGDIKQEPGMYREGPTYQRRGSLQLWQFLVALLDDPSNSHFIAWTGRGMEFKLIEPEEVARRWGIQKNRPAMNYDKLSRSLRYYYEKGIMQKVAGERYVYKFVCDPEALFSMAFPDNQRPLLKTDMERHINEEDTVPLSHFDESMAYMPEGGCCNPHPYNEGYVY
ETV5, sequence (P41161 whole entry): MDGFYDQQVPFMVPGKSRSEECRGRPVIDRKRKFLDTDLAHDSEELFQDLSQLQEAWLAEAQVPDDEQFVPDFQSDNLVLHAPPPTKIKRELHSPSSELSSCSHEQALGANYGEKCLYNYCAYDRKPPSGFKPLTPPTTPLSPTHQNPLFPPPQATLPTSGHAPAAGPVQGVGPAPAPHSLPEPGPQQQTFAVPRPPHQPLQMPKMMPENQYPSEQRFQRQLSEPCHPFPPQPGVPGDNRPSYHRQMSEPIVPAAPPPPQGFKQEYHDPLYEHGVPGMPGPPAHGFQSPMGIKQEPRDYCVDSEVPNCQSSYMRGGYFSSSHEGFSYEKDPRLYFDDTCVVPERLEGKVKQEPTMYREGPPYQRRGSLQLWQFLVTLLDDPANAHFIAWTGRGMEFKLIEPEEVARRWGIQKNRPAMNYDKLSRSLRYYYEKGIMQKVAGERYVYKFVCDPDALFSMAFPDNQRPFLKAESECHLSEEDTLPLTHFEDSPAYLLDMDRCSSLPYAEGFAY
ELF1, sequence (P32519 whole entry): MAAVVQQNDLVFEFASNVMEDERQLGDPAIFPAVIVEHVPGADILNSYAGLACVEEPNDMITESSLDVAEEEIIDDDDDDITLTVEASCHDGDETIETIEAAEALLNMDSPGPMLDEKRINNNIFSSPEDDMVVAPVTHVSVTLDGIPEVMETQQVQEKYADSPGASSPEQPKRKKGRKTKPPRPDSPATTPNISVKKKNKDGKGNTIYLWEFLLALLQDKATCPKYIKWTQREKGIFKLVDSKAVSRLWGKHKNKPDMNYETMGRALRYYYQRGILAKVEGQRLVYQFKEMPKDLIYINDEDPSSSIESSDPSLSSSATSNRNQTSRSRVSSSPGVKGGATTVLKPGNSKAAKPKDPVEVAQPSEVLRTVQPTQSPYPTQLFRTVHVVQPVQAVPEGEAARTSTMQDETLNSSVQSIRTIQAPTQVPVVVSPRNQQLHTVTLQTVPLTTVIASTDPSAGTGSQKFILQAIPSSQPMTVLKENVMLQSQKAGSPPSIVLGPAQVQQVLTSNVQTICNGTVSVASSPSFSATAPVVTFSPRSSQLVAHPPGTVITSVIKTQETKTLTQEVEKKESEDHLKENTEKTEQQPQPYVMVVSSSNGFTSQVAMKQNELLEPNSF
ELF4, sequence (Q99607 whole entry): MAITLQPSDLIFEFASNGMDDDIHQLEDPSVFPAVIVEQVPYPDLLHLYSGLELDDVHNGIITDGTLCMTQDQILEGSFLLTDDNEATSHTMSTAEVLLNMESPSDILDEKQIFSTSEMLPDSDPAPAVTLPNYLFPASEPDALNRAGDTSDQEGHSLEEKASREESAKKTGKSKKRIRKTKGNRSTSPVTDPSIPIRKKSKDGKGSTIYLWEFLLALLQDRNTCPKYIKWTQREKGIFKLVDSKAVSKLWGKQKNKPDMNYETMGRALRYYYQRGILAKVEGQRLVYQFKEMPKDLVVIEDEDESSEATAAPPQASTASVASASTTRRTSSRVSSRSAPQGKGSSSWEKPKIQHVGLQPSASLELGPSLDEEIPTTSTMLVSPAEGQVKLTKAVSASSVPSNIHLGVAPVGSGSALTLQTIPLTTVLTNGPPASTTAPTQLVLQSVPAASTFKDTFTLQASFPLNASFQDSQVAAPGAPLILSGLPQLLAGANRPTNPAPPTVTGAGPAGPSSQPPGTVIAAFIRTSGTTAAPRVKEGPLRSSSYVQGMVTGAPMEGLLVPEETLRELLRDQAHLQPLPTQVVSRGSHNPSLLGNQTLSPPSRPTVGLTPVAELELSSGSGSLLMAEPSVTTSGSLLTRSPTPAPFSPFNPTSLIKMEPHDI
SPIB, sequence (Q01892 whole entry): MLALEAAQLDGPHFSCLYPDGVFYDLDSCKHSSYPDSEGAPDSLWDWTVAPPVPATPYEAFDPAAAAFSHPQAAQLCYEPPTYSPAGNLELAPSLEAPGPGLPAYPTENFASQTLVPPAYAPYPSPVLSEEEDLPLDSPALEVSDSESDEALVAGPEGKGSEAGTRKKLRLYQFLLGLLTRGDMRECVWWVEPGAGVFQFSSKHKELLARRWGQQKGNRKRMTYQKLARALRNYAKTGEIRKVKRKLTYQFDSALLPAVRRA

As for ATAGCC, the binding signal was 1.08 fold enrichment (6-mer frequency, TF over GST control) in the test with ELK1; 1.11 fold enrichment (6-mer frequency, TF over GST control) with GABPA; 1.05 fold enrichment (6-mer frequency, TF over GST control) with ELF1; 1.1 fold enrichment (6-mer frequency, TF over GST control) with EHF; 1.04 fold enrichment (6-mer frequency, TF over GST control) with SPIB; 1.1 fold enrichment (6-mer frequency, TF over GST control) with FEV. Also, the binding signal in the test with ETV5 was 1.1 fold enrichment (6-mer frequency, TF over GST control); with ELF4, 1.1 fold enrichment (6-mer frequency, TF over GST control); with ETV2 it was 1 fold enrichment (6-mer frequency, TF over GST control); with ELF3 it was 1.15 fold enrichment (6-mer frequency, TF over GST control); with ETV1 it was 1.03 fold enrichment (6-mer frequency, TF over GST control); with ERF, 1.1 fold enrichment (6-mer frequency, TF over GST control). Besides, the binding signal was 1.07 fold enrichment (6-mer frequency, TF over GST control) with ETS2 and 1.06 fold enrichment (6-mer frequency, TF over GST control) with ETV3.
